# From PubChem BioAssay (NCATS)
# A number with no mark means an inactive call. Records with an inconclusive call do not appear. Where a call stands in place of a potency, no number is given. Active and inactive are the calls of the source. Unless noted, calls follow the shape of the dose curve; as a rule, active = well fitted curve in the direction sought with a large enough effect; inconclusive = small, poorly fitted or top-dose-only effect, or another doubt; inactive = no such curve, though single readings can be large; an effect the other way counts as inactive or inconclusive.
# Tests used:
# [1] = biological target: Lysosomal acid glucosylceramidase (Homo sapiens) (UniProt P04062); assay: Glucocerebrosidase-p2 (AID 348; in the data active = potency below about 10 µM; also: potency is read from the fitted curve at half-maximal effect); details: purified GBA, blue fluorogenic substrate, 40 min
# How it was run: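 Normal human glucocerebrosidase (0.2 nM) with blue fluorogenic substrate (80 uM final) in citrate/phosphate pH 5.9 with 10mM sodium taurocholate, 0.01% tween-20; 40 min RT, NaOH/glycine stop; fluorescence Ex 365/Em 440; AC50 from a titration from 0.6 nM upwards.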
# [2] = AP1 Signaling Pathway (AID 357; active = well fitted curve in either direction with a large enough effect, not every such curve was filed as active); details: ME-180 AP-1-bla reporter, EGF-induced, beta-lactamase ratio, 5 h; at 7.69 µM (top of the series) unless noted
# How it was run: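 ME-180 cells with beta-lactamase reporter under AP-1 response element, stimulated with EC50 EGF; compounds tested in titration series, 5 h at 37 °C. CCF4 substrate added 2.5 h at room temperature; 460/530 nm emission ratio gave %activity and AC50.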
# [3] = NFAT Signaling Pathway (AID 444; active = well fitted curve in either direction with a large enough effect, not every such curve was filed as active;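 also: carbachol stimulus at about its EC50 of 1 µM final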); details: Jurkat NFAT-bla M1, carbachol, beta-lactamase ratio, 5 h; at 7.69 µM (top of the series) unless noted
# How it was run: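 Jurkat cells carrying an NFAT-driven β-lactamase reporter and co-transfected muscarinic M1 receptor were treated with compound plus carbachol (1 uM final, an EC50 level) for 5 h at 37 °C. CCF4 loading followed for 1 h at RT; 460/530 nm ratio gave %activity.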
# [4] = Stat Signaling Pathway (AID 446; active = well fitted curve in either direction with a large enough effect, not every such curve was filed as active;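 also: ME-180 cervical cancer cells given 40 pM IL-6 alongside compound; SIE-controlled beta-lactamase reporter measured as 460/530 nm FRET emission ratio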)
# How it was run: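 Compound effects on IL-6-induced STAT reporter activity were measured in ME-180 cells. After overnight culture, cells were co-treated with 40 pM IL-6 for 5 hrs before beta-lactamase substrate loading at room temperature.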
# [5] = biological target: Glucocorticoid receptor (Homo sapiens) (UniProt P04150); assay: GR-GFP Redistribution (AID 450;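 active = compounds whose dose series gives a full or clear partial fitted curve of increased nuclear translocation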; also: potency is read from the fitted curve at half-maximal effect); details: U2OS GR-GFP nuclear translocation, laser cytometry, 2 h
# [6] = biological target: Mitogen-activated protein kinase 10 (Mus musculus) (UniProt Q61831); assay: JNK3 AlphaScreen Assay (AID 530; active = well fitted curve in either direction with a large enough effect, not every such curve was filed as active;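 also: kinase came from lysate of stimulated human HepG2 cells; signal reports phosphorylation of biotinylated GST-cJun 1-79 at Ser73 with 10 µM ATP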)
# How it was run: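 Biotinylated GST-cJun(1-79) served as substrate for JNK3 in HepG2 lysates stimulated with IL-1beta and TNF-alpha. ATP was 10 uM final, pH 7.6. Ser73 phosphorylation was quantified by AlphaScreen (680 nm excitation).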
# [7] = biological target: Dual specificity protein kinase CLK4 (Homo sapiens) (UniProt Q9HAZ1); assay: qHTS Assay for Inhibitors of CDC-like Kinase 4 (ADP-FP Assay) (AID 1795);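 also: recombinant human CLK4 phosphorylating RS repeat peptide at 1 µM ATP; nearly all actives have a fitted effect of over 60% in size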
# How it was run: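 Kinase activity was measured as ADP production using Transcreener orange tracer (4 nM) and ADP antibody (1 ug/mL) fluorescence polarization, with ADP calculated from a calibration curve. The 1 h reaction contained 6.25 nM Clk4, 1 uM ATP and 100 uM RS peptide at pH 7.5 with Mg2+.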
# [8] = biological target: Ubiquitin carboxyl-terminal hydrolase 1 (Homo sapiens) (UniProt O94782); assay: Inhibitors of USP1/UAF1: Pilot qHTS (AID 504865);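 also: rhodamine fluorescence freed from ubiquitin-rhodamine substrate followed over time; top concentration of the series differs between compounds; nearly all actives have a fitted effect of over 35% in size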
# How it was run: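 Deubiquitinase activity followed as kinetic rhodamine fluorescence release from 150 nM Ub-Rho. 1 nM USP1/UAF1 with compound, after 15 min room-temperature preincubation, in HEPES pH 7.8 buffer containing TCEP, EDTA, BSA and Tween-20.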
# [9] = biological target: Rap guanine nucleotide exchange factor 3 (Homo sapiens) (UniProt O95398); assay: Confirmatory qHTS for antagonist of cAMP-regulated guanine nucleotide exchange factor 3 (EPAC1) (AID 1645880); details: EPAC1 Rap1B-BODIPY-GDP exchange, fluorescence; activity, negative = inhibition: at 115 µM (top of the series); also: nearly all actives have a fitted effect of over 55% in size; also: potency is read from the fitted curve at half-maximal effect
# How it was run: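 Released BODIPY-GDP fluoresces less than Rap1-bound BODIPY-GDP; the signal is followed at 480/540 nm at 5-min intervals over 30 min, after 5 min at room temperature. Reactions contain 100 nM EPAC1, 250 nM RAP1B-BODIPY-GDP and 50 uM GDP; results are normalized to ATA and DMSO.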
# [10] = biological target: Rap guanine nucleotide exchange factor 3 (Homo sapiens) (UniProt O95398); assay: Confirmatory qHTS for agonist of cAMP-regulated guanine nucleotide exchange factor 3 (EPAC1) (AID 1645881); also: nearly all actives have a fitted effect of over 75% in size; also: potency is read from the fitted curve at half-maximal effect;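 as to activation: EPAC1 catalysed release of BODIPY-GDP from Rap1B seen as fluorescence loss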
# [11] = biological target: Rap guanine nucleotide exchange factor 4 (Homo sapiens) (UniProt Q8WZA2); assay: Confirmatory qHTS for agonist of cAMP-regulated guanine nucleotide exchange factor 4 (EPAC2) (AID 1645884);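 also: nucleotide exchange releases bodipy-GDP from Rap1 and this lowers its fluorescence; nearly all actives have a fitted effect of over 65% in size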; also: potency is read from the fitted curve at half-maximal effect
# [12] = biological target: Rap guanine nucleotide exchange factor 4 (Homo sapiens) (UniProt Q8WZA2); assay: Confirmatory qHTS for antagonist of cAMP-regulated guanine nucleotide exchange factor 4 (EPAC2) (AID 1645885); also: nearly all actives have a fitted effect of over 25% in size; also: potency is read from the fitted curve at half-maximal effect
# [13] = biological target: DNA dC->dU-editing enzyme APOBEC-3G (Homo sapiens) (UniProt Q9HC16); assay: qHTS for inhibitors of Vif-A3G interactions: Validation (AID 588379)
# How it was run: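 Yellow fluorescence (Ex 488, Em 500-530) of Vif-coexpressing HeLa A3G-eYFP cells, scanned by Acumen cytometer, reports blocked A3G degradation. Cells plated at 700/well overnight at 37 deg C before compound addition, then a further overnight compound incubation at 37 deg C.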
# [14] = biological target: Cytochrome P450 1A2 (Homo sapiens) (UniProt P05177); assay: p450-cyp1a2 (AID 410; calls by dose curve; also: potency is read from the fitted curve at half-maximal effect)
# How it was run: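 Read-out is luminescence from luciferin produced by CYP1A2 demethylation of Luciferin-ME (100uM, at Km). Detection reagent stopped the 60 min NADPH-dependent reaction; signals were normalized to 57 uM furafylline.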
# [15] = biological target: Glucocorticoid receptor (Homo sapiens) (UniProt P04150); assay: GR-EFC Redistribution (AID 451; calls by dose curve; also: potency is read from the fitted curve at half-maximal effect); details: CHO-K1 GR-EFC translocation, beta-gal luminescence, 2 h
# How it was run: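 CHO-K1 cells stably expressing nuclear-localized β-gal enzyme acceptor and GR fused C-terminally to the enzyme donor fragment; ligand-driven nuclear translocation restores β-gal by complementation. Compounds titrated up to 46 uM final, 2 h at 37 °C; luminescence read.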
# [16] = biological target: Cytochrome P450 3A4 (Homo sapiens) (UniProt P08684); assay: qHTS Assay for Activators of Cytochrome P450 3A4 (AID 885); also: nearly all actives have a fitted effect of over 65% in size
# How it was run: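 CYP3A4 activity: Luciferin-PPXE O-dealkylation, 25uM substrate, 200mM KPO4, RT throughout. Read-out is luciferase luminescence; higher values reflect activation.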
# [17] = biological target: Rap guanine nucleotide exchange factor 3 (Homo sapiens) (UniProt O95398); assay: Counterscreen qHTS for antagonist of cAMP-regulated guanine nucleotide exchange factor 3 (EPAC1) (AID 1645888)
# How it was run: (§1)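 Measured: fluorescence of BODIPY-GDP bound to Rap1B, which falls as exchange proceeds. Conditions include 50 uM competing GDP, 5 and 30 min reads, and a later cAMP challenge for antagonist detection.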
# [18] = biological target: 3',5'-cyclic-AMP phosphodiesterase 4B (Homo sapiens) (UniProt Q07343); assay: qHTS Assay for Inhibitors of PDE-IV (AID 607; active = well fitted activation curve with a large enough effect in the main read-out, with a control signal flat, not every such curve was filed as active)
# How it was run: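 ACTOne HEK293 cells carry a modified cAMP-gated CNG channel and express endogenous PDE4; plated 1000 cells/well, compounds up to 22.9 uM final. Membrane-potential dye fluorescence (ex 535/em 590) was read; parental cells received 10 uM forskolin + 100 uM RO 20-1724.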
# [19] = biological target: Cytochrome P450 3A4 (Homo sapiens) (UniProt P08684); assay: qHTS Assay for Inhibitors and Substrates of Cytochrome P450 3A4 (AID 884); also: potency is read from the fitted curve at half-maximal effect; nearly all actives have a fitted effect of over 50% in size
# How it was run: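 Luminescent readout of luciferin produced by CYP3A4 (20 nM) dealkylation of Luciferin-PPXE, 25 uM (its KM). NADPH-driven reaction ran 60 min at RT after 10 min compound preincubation; data scaled to 57 uM ketoconazole as 100% inhibition.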
# [20] = biological target: Tumor susceptibility gene 101 protein (Homo sapiens) (UniProt Q99816); assay: qHTS Assay for Iinhibitors of HIV-1 Budding by Blocking the Interaction of PTAP/TSG101: Hit Validation (AID 651600); also: potency is read from the fitted curve at half-maximal effect; nearly all actives have a fitted effect of over 70% in size
# How it was run: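 FITC-PTAP peptide (50 nM final) binding to Tsg101 binding domain (10 uM final) was measured by polarization after 20 min at r.t. with compounds, in 10 mM HEPES pH 7.5 buffer with 0.15 M NaCl and 0.01% Tween 20.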
# [21] = biological target: Rap guanine nucleotide exchange factor 3 (Homo sapiens) (UniProt O95398); assay: Counterscreen qHTS for agonist of cAMP-regulated guanine nucleotide exchange factor 3 (EPAC1) (AID 1645889); also: potency is read from the fitted curve at half-maximal effect; nearly all actives have a fitted effect of over 40% in size
# How it was run: as §1
# Chain of Rap guanine nucleotide exchange factor 3 (Homo sapiens) (O95398 whole entry, looked up): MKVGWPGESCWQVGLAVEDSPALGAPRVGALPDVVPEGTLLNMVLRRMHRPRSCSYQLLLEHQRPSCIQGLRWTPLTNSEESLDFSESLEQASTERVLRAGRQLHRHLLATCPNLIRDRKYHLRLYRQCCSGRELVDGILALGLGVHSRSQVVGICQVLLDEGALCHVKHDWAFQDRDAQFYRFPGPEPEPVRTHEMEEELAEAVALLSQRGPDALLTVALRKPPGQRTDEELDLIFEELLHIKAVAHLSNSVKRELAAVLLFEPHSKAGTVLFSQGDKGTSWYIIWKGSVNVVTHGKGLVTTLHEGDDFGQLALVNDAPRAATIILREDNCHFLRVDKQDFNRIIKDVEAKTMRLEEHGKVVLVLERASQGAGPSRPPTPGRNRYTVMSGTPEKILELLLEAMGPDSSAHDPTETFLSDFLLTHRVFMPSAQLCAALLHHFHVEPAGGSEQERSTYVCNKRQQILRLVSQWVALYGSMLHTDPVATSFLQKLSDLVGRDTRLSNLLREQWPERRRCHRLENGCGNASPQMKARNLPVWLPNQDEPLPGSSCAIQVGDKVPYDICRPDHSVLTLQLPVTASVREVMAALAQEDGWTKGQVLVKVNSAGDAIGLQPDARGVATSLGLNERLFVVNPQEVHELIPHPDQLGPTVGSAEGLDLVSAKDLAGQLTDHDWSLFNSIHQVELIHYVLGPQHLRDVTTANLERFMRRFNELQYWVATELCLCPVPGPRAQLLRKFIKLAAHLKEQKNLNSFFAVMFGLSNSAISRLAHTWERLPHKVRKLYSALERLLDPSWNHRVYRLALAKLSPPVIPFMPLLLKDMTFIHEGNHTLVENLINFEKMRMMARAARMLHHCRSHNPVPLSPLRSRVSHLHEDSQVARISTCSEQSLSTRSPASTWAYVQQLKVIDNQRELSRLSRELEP
# Chain of Cytochrome P450 3A4 (Homo sapiens) (P08684 whole entry, looked up): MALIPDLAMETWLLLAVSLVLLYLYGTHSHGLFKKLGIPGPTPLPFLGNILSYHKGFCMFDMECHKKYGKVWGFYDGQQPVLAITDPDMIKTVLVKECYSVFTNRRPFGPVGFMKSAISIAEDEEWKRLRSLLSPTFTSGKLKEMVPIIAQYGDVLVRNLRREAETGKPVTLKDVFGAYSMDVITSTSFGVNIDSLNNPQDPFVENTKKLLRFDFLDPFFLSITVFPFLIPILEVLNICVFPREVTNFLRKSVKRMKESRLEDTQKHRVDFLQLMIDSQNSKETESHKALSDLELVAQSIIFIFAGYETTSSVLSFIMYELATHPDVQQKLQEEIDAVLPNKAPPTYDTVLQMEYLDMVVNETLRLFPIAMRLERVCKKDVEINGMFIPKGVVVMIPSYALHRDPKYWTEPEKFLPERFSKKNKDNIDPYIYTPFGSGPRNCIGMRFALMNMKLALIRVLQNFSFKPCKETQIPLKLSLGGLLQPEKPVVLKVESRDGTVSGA
# Chain of Glucocorticoid receptor (Homo sapiens) (P04150 whole entry, looked up, the tested form may be a part): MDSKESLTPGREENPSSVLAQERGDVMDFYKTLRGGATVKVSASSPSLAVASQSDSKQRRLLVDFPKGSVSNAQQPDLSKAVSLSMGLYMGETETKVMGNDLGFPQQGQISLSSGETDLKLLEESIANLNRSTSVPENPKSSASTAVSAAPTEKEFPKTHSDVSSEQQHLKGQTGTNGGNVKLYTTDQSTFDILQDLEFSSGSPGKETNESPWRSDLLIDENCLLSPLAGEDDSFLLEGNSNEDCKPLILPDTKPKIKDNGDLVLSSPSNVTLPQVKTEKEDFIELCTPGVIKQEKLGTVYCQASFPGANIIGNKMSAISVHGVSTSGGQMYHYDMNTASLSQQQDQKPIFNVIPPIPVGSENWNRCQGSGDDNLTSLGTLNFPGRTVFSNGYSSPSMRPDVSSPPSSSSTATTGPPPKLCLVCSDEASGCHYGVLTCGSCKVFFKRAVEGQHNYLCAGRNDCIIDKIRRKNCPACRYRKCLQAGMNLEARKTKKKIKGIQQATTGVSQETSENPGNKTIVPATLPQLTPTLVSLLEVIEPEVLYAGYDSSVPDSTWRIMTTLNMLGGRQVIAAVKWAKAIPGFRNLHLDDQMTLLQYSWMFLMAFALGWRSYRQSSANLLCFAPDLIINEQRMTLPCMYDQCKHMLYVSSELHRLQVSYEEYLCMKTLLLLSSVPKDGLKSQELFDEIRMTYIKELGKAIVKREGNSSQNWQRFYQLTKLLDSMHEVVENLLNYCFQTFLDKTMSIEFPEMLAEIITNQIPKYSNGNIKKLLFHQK
# Chain of Lysosomal acid glucosylceramidase (Homo sapiens) (P04062 whole entry, looked up): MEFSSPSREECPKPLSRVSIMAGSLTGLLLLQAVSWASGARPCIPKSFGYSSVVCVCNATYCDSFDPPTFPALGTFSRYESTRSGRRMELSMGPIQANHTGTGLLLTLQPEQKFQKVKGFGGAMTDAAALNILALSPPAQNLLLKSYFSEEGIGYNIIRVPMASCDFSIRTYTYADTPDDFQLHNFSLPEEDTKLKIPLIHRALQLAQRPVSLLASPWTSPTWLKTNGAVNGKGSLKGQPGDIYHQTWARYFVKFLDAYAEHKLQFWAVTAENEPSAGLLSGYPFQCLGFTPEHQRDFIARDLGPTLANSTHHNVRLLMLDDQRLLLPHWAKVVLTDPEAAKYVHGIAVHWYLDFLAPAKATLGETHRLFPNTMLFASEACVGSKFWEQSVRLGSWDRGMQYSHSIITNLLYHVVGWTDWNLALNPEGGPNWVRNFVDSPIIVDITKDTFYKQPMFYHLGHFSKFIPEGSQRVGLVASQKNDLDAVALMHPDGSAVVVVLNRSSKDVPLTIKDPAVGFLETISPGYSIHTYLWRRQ
# Chain of Rap guanine nucleotide exchange factor 4 (Homo sapiens) (Q8WZA2 whole entry, looked up): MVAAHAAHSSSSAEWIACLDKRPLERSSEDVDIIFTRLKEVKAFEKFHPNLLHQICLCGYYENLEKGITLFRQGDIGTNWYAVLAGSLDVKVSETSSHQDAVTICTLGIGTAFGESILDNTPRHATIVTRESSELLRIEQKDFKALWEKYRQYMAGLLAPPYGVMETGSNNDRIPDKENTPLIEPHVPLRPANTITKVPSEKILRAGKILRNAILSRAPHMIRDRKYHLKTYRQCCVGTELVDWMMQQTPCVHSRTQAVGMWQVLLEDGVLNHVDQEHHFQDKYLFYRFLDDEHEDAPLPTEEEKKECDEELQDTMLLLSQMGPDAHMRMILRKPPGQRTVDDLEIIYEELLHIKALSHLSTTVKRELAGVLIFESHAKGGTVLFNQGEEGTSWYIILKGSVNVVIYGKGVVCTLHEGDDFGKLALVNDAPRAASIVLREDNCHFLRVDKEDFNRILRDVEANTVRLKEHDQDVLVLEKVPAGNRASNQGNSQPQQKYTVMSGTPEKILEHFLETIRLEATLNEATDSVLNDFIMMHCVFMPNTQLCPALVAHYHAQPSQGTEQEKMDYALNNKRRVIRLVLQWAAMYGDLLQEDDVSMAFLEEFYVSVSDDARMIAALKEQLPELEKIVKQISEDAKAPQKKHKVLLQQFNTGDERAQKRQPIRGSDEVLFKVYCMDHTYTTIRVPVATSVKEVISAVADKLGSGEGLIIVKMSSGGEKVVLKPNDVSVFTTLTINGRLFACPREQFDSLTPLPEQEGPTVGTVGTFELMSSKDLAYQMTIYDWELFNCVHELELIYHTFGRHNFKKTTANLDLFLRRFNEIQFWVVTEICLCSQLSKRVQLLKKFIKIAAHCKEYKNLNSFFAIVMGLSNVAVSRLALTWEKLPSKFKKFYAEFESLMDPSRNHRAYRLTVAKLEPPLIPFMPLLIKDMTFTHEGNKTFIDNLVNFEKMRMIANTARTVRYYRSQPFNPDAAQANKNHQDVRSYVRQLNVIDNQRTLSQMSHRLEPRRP
# Chain of Cytochrome P450 1A2 (Homo sapiens) (P05177 whole entry, looked up): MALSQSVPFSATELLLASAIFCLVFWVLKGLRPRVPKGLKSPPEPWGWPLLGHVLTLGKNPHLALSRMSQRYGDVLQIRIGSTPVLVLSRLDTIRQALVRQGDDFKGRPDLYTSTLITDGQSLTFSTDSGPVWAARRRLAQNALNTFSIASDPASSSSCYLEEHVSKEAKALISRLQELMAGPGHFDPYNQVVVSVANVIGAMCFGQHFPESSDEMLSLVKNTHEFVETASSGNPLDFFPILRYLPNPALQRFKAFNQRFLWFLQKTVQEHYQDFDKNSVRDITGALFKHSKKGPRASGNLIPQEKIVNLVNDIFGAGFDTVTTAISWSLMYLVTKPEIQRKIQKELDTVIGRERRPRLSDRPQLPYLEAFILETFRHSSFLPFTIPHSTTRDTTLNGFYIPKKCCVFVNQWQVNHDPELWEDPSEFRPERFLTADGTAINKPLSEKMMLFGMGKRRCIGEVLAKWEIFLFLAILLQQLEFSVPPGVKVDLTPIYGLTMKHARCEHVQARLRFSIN
# Chain of Dual specificity protein kinase CLK4 (Homo sapiens) (Q9HAZ1 whole entry, looked up): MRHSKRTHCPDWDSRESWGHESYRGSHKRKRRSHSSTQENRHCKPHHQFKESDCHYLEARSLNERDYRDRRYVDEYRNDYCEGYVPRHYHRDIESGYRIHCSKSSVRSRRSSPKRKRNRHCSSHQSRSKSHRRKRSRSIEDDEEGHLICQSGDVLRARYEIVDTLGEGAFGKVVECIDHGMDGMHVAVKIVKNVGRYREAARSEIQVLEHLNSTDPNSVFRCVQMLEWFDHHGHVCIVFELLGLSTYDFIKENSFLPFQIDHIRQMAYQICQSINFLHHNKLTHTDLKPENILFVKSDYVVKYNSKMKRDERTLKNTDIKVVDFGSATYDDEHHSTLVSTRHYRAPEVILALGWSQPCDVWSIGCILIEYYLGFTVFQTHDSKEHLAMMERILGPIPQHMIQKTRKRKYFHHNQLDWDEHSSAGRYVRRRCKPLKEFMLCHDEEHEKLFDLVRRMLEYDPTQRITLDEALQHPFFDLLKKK
smiles,measurement,setting,value
COc1ccc(CNc2nc(-c3cccnc3)nc3ccccc23)c(OC)c1,Potency,[1],> 11.4 µM
same,"activity change, negative = inhibition",[2],-16.7%
same,"activity change, negative = inhibition",[3],6.84%
same,outcome,[4],inactive
same,Potency,[5],> 46 µM
same,Potency,[6],inactive
same,Potency,[7],inactive
same,Potency,[8],inactive
same,Potency,[9],inactive
same,Potency,[10],inactive
same,Potency,[11],inactive
same,Potency,[12],inactive
C=C1CCC(O)C/C1=C\C=C1/CCCC2(C)C1CCC2C(C)/C=C/C(C)C(C)C (stereo unspecified),outcome,[13],inactive
same,Potency,[9],inactive
same,Potency,[10],inactive
same,Potency,[11],inactive
same,Potency,[12],inactive
CN1CCN(c2ncc3nc(CCc4ccccc4)c(=O)n(Cc4cccs4)c3n2)CC1,Potency,[1],> 11.4 µM
same,"activity change, negative = inhibition",[2],-5.44%
same,Potency,[14],15.8 µM (active)
same,"activity change, negative = inhibition",[3],4.5%
same,outcome,[4],inactive
same,Potency,[5],> 9.22 µM
same,Potency,[15],> 46 µM
same,Potency,[6],inactive
same,outcome,[16],inactive
same,Potency,[9],inactive
same,Potency,[10],inactive
same,Potency,[11],inactive
same,Potency,[12],inactive
CC(=O)N1CCc2c(sc(NC(=O)CS(=O)(=O)c3ccc(F)cc3)c2C(N)=O)C1,Potency,[9],inactive
same,Potency,[10],inactive
same,Potency,[11],inactive
same,Potency,[17],inactive
O=C1/C(=C\c2cc([N+](=O)[O-])ccc2O)SC(=S)N1Cc1ccc(Cl)cc1,Potency,[9],75.7 µM (active)
same,Potency,[10],inactive
same,Potency,[11],inactive
same,Potency,[17],inactive
COc1ccc(Oc2ncc3nc(CCc4ccccc4)c(=O)n(CCC#N)c3n2)cc1,Potency,[1],> 11.4 µM
same,Potency,[14],6.31 µM (active)
same,"activity change, negative = inhibition",[3],3.1%
same,outcome,[4],inactive
same,Potency,[5],> 9.22 µM
same,Potency,[15],> 46 µM
same,Potency,[6],inactive
same,Potency,[18],inactive
same,Potency,[19],1.58 µM (active)
same,outcome,[16],inactive
same,Potency,[9],inactive
same,Potency,[10],inactive
same,Potency,[11],inactive
same,Potency,[12],inactive
COC(=O)C1=CN(c2c(C)cc(C)cc2C)C(N)=C(C#N)C1c1cccc(F)c1 (stereo unspecified),Potency,[9],inactive
same,Potency,[10],inactive
same,Potency,[11],inactive
same,Potency,[17],inactive
O=C(c1sc2cc(F)ccc2c1Cl)N1CCN(c2ccccc2)CC1,Potency,[9],inactive
same,Potency,[10],inactive
same,Potency,[11],inactive
same,Potency,[17],inactive
CCNc1ccc2noc3c2c1C(=O)c1ccccc1-3,Potency,[20],3.26 µM (active)
same,Potency,[9],inactive
same,Potency,[10],100 µM (active)
same,Potency,[11],100 µM (active)
same,Potency,[12],16.9 µM (active)
same,Potency,[21],22.4 µM (active)
